Compound activity (PubChem BioAssay)
DT40 TDP1 no CPT = qHTS for Inhibitors of human tyrosyl-DNA phosphodiesterase 1 (TDP1): qHTS in cells in absence of CPT | Potency, µM (doses to about 46.2 µM), without a hit: at the highest dose activity change, negative = growth inhibition, hits mostly inhibitors | hit rate 15% among 420,000 | DT40 Tdp1-/- hTDP1 cells, no CPT, ATP luminescence, 48 h; note: potency is the fitted concentration of half-maximal effect; nearly all actives have a fitted effect of over 55% in size
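Camptothecin absent (DMSO only). Human TDP1-complemented DT40 knockout cells, 400 cells/well, 37 °C for minimum 48 hr; ATP measured via CellTiter-Glo, 30 min dark incubation, luminescence.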
TDP1 cell CPT = qHTS for Inhibitors of human tyrosyl-DNA phosphodiesterase 1 (TDP1): qHTS in cells in presence of CPT. Potency, µM (highest dose often 46.2 µM), for the others: top-dose activity change, negative = growth inhibition, hits mostly inhibitors. chicken DT40 Tdp1-/-;hTDP1 cells + 20 nM CPT, ATP luminescence, 48 h. hit rate 12% among 420,000. AID 686979, 2013; note: potency is the fitted concentration of half-maximal effect; nearly all actives have a fitted effect of over 55% in size
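Chicken DT40 Tdp1-/- cells complemented with human TDP1, 400 cells/well, exposed to compounds plus 20 nM camptothecin for at least 48 h at 37 C; viability read as ATP content by CellTiter-Glo luminescence.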
HT1080NT lethal = qHTS for induction of synthetic lethality in tumor cells producing 2HG: qHTS for the HT-1080-NT fibrosarcoma cell line; Potency, µM (top dose mostly 46.1 µM), for the others: at the top dose activity, negative = less viability, actives largely listed as cytotoxic; HT-1080-NT fibrosarcoma viability, CellTiter-Glo ATP luminescence, 48 h; hit rate 1.6% among 360,000; AID 686970, 2013;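 note: NT is the 2HG producing partner of a matched IDH1 knockdown line; potency is the fitted concentration of half-maximal effect; 0% = DMSO-treated cells and -100% = media-only wells without cells; nearly all actives have a fitted effect of over 55% in size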
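750 cells/well, RPMI + 5% FBS; 2 h settle, compound pin-transfer, 48 h at 37 degrees C. CellTiter-Glo 10 min RT, luminescence. Normalized to DMSO and media-only wells.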
HT1080 IDH1KD tx = qHTS for induction of synthetic lethality in tumor cells producing 2HG: qHTS for the HT-1080-IDH1KD cell line | HT-1080 IDH1 knockdown viability, ATP luminescence, 48 h | Potency, µM (top dose mostly 46.1 µM), without a hit: at the highest dose activity, negative = toxicity, hits mostly cytotoxic | hit rate 2% among 360,000;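 note: potency is the fitted concentration of half-maximal effect; 0% = DMSO wells and -100% = cell-free medium wells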
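In this qHTS, HT-1080 cells depleted of IDH1 are exposed for 48 h at 37 °C to compound titrations. Toxicity is scored from CellTiter-Glo luminescence, with DMSO as full viability and medium alone as none.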
IL-1B inflam inh = qHTS for Inhibitors of Inflammasome Signaling: IL-1-beta AlphaLISA Primary Screen; activity change, % at 57.5 µM; THP-1 LPS/ATP IL-1B secretion, AlphaLISA, 16 h; active compounds read low; AID 743279, 2014; hit rate 4.7% among 360,000; in the data active = activity change below about -50%; inconclusive = mostly about -30% to -49%
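Secreted IL-1B measured by AlphaLISA bead assay after 16 h compound exposure of THP-1 cells; compounds (final up to 57.5 uM) added 1 h before LPS (250 ng/mL) and ATP (1.25 mM) stimulation; lower signal means less secretion.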
* marks the source's active call; other numbers are inactive results; i = inactive; ? = inconclusive; . = not tested or not shown; [ ] = remark or other dose. An excerpt weighted towards active compounds, which were near 19% of everything screened. Unless noted, calls come from the whole dose curve; as a rule, active = well fitted curve in the direction sought with a large enough effect; inconclusive = small, poorly fitted or top-dose-only effect, or another doubt; inactive = no such curve, though single readings can be large; an effect the other way counts as inactive or inconclusive. Unless noted, % is set by controls: 0 for no effect and ±100 for the full control effect.

SMILES | DT40 TDP1 no CPT | TDP1 cell CPT | HT1080NT lethal | HT1080 IDH1KD tx | IL-1B inflam inh
O=S(=O)(NCC1CCCN(Cc2ccccc2O)C1)c1cccc2cccnc12 (stereo not given) | 0% | 4% | -3% | 0% | -6
NNc1nc(-c2ccccc2)cc(-c2ccc(Br)cc2)n1 | ? | ? | ? | ? | -56*
Cn1nc(C(=O)N2CCN(c3ccccc3)CC2)c2c1-c1ccccc1SC2 | 9% | -5% | . | . | .
COc1ccc(-c2cc(CCCC(=O)NCc3ccccn3)no2)cc1 | 16µM* | ? | -19% | 0% | 1
CCOC(=O)/C(C#N)=C/Nc1ccccc1OC(F)(F)F | -4% | -1% | 3% | 11% | 7
CCN(CC)C(=O)c1cc(Cl)ccc1NC(=O)c1ccco1 | 4% | -3% | 9% | 0% | -2
COc1cc(C(=O)N/N=C/c2ccc3c(c2)c2ccccc2n3C)ccc1O | 15µM* | ? | ? | ? | i
CC(C)(C)OC(=O)NC(Cc1ccccc1)C(=O)O (stereo not given) | 6% | 5% | 12% | 9% | 14
CCN(CC)C(=O)C1CCN(Cc2cn(C)nc2-c2ccc(Oc3ccccc3)cc2)CC1 | 21µM* | ? | -6% | -14% | -4
CSCC(=O)N1CCCC(N2CCN(c3cccc(C(F)(F)F)c3)CC2)C1 (stereo not given) | ? | -28% | 0% | -5% | 0
CCCC(C)c1nnc(NC(=O)c2cc(C(=O)OC)cc([N+](=O)[O-])c2)s1 (stereo not given) | ? | -25% | -1% | -16% | 10
Cc1cc(N/N=C/c2ccccc2O)c2ccccc2n1 | 16µM* | 16µM* | 0% | -11% | -63*
O=S(=O)(Nc1nc2ccccc2nc1Nc1cccc(S(=O)(=O)N2CCCCC2)c1)c1ccccc1 | 5.8µM* | 6.5µM* | 6.5µM* | ? | -27
COc1ccc(-c2nc3sc(CCNC(=O)c4ccc(C(C)(C)C)cc4)c(C)n3n2)cc1 | 8.2µM* | ? | . | . | .
Cc1cc(C(=O)NCC(c2ccco2)N(C)C)ccc1[N+](=O)[O-] (stereo not given) | 5% | 12% | -2% | 11% | -8
Nc1cc(S(=O)(=O)N2CCCCC2)ccc1Oc1ccc(Cl)cc1 | 8.2µM* | ? | 0% | ? | -14
CCc1ccc(CN2C(=O)c3ccccc3C2C(=O)NC(C)CC)cc1 (stereo not given) | ? | 10% | 0% | 11% | 12
COc1cc(-c2nnc3sc(-c4cccs4)nn23)cc(OC)c1OC | 12µM* | ? | -10% | -15% | 5
Cc1ccc2c(c1)c1c3n2CCN=C3CCC1 | -29% | -25% | -1% | -4% | -96*
Cc1ccc(C(=O)c2cc(C)sc2N)cc1 | -23% | 0% | -2% | -4% | -20
CCN1CCn2c3c(c4cc(C)ccc42)CCCC31 (stereo not given) | 23µM* | ? | 2% | -3% | -6
CCOc1ccc(NC(=S)N(CCOC)C2CCN(C(C)C)CC2)cc1 | -33% | 2% | -2% | 0% | -17
Cc1ccc(Cl)cc1-n1ncc2c(Nc3ccc4c(c3)OCCO4)ncnc21 | ? | 26µM* | . | . | .
COC(=O)c1ccccc1NC(=O)Cn1ncc2c(C)n(Cc3ccc(F)cc3)c(C)c2c1=O | ? | 21µM* | . | . | .
S=C(Nc1ccc(Cl)cc1)NC1CCN(Cc2ccccc2)CC1 | 9.2µM* | 21µM* | 4% | -1% | -94*
CC(=O)Nc1cccc(-c2csc(Nc3cc(C)ccn3)n2)c1 | ? | ? | ? | -14% | -96*
